The nature of assay [1]: CEETOX_H295R_TESTO: CeeTox H295R High-throughput Steroidogenesis Assay for Testosterone (TESTO) (AID 2283457).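 As to AC50: cells exposed to chemicals for 48 h before medium collection.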 To be noted: actives raise or lower the signal. The gist of the method:
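H295R, passage ≤10, 48 h dosing; media extracted with MTBE → HPLC-MS/MS for testosterone; 7-pt standard curve sets LLOQ/ULOQ; bidirectional fit vs DMSO; MTT viability same wells.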

Read-out in assay [2]: Cyclin Dependent Kinase Inhibitor 1A (CDKN1A), CDKN1A (gene 1026)
Nature of the assay: LTEA_HepaRG_CDKN1A: Life Technologies and Expression Analysis (LTEA) Assay for Cyclin Dependent Kinase Inhibitor 1A (CDKN1A) using HepaRG (AID 2283450). The note with it: mRNA level, 48 h; actives raise or lower the signal. The gist of the method: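 Read-out is CDKN1A mRNA by TaqMan qRT-PCR, normalized to three housekeeping genes and fitted in both directions against the DMSO baseline. Human HepaRG cells were treated 48 h with test chemicals up to 100 uM in half-log steps, 0.5% DMSO.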

Read-out in assay [3]: Cyclin D1 (CCND1), CCND1 (gene 595)
In words: LTEA_HepaRG_CCND1: Life Technologies and Expression Analysis (LTEA) Assay for Cyclin D1 (CCND1) using HepaRG (AID 2283451). To be noted: mRNA level, 48 h; actives raise or lower the signal. The gist of the method:
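HepaRG plated 48 h, medium switched to serum-free induction medium, chemicals added in duplicate (top 100 uM, half-log steps, 0.5% DMSO) for 48 h, cells lysed, RNA measured by TaqMan qRT-PCR.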

Read-out in assay [4]: catalase (CAT), CAT (gene 847)
Nature of the assay: LTEA_HepaRG_CAT: Life Technologies and Expression Analysis (LTEA) Assay for catalase (CAT) using HepaRG (AID 2283452). The note with it: mRNA level, 48 h; actives raise or lower the signal. The gist of the method:
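HepaRG cells in serum-free induction medium, 0.5% DMSO vehicle, exposed 48 h in duplicate over 8 half-log concentrations from 100 uM. CAT mRNA measured by qRT-PCR, normalized to ACTB, GAPDH, POLR2A; bidirectional fit versus DMSO.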

Read-out in assay [5]: flavin-containing dimethylaniline monooxygenases 3 (FMO3), FMO3 (gene 2328)
Nature of the assay: LTEA_HepaRG_FMO3: Life Technologies and Expression Analysis (LTEA) Assay for flavin-containing dimethylaniline monooxygenases 3 (FMO3) using HepaRG (AID 2283453). To be noted: mRNA level, 48 h; actives raise or lower the signal. The method, boiled down:
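Differentiated HepaRG cells in serum-free induction medium, exposed 48 h in duplicate to 8 half-log concentrations up to 100 uM in 0.5% DMSO. FMO3 mRNA by qRT-PCR, normalized to ACTB, GAPDH, POLR2A; bidirectional fit vs DMSO.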

Read-out in assay [6]: Cytochrome P450 (CYP1A1), CYP1A1 (gene 1543)
In words: LTEA_HepaRG_CYP1A1: Life Technologies and Expression Analysis (LTEA) Assay for Cytochrome P450 (CYP1A1) using HepaRG (AID 2283454). The note with it: mRNA level, 48 h; actives raise or lower the signal. The method, boiled down:
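HepaRG, 48 h post-plating switched to serum-free induction medium; 8-pt conc-response (top 100 uM, half-log, 0.5% DMSO), duplicates, 48 h. Lysis in RLT, TaqMan qRT-PCR for CYP1A1; gain or loss vs DMSO.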

Read-out in assay [7]: CFLAR gene, CFLAR (gene 8837)
In words: LTEA_HepaRG_CFLAR: Life Technologies and Expression Analysis (LTEA) Assay for CFLAR gene using HepaRG (AID 2283455). To be noted: mRNA level, 48 h; actives raise or lower the signal. The gist of the method:
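Differentiated HepaRG cells in serum-free induction medium were exposed 48 h in duplicate to eight half-log concentrations up to 100 uM in 0.5% DMSO; mRNA measured by TaqMan qRT-PCR, normalized to ACTB, GAPDH, POLR2A; bidirectional fitting versus DMSO.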

Read-out in assay [8]: Forkhead box O1 (FOXO1), FOXO1 (gene 2308)
In words: LTEA_HepaRG_FOXO1: Life Technologies and Expression Analysis (LTEA) Assay for Forkhead box O1 (FOXO1) using HepaRG (AID 2283456). The note with it: mRNA level, 48 h; actives raise or lower the signal. The gist of the method:
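Differentiated HepaRG cells, in serum-free induction medium with 0.5% DMSO, exposed 48 h in duplicate to 8-point half-log series from 100 uM. FOXO1 mRNA measured by TaqMan qRT-PCR, normalized to ACTB, GAPDH, POLR2A; bidirectional fit versus DMSO.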

Read-out in assay [9]: growth arrest and DNA damage 45 (GADD45A), GADD45A (gene 1647)
In words: LTEA_HepaRG_GADD45A: Life Technologies and Expression Analysis (LTEA) Assay for growth arrest and DNA damage 45 (GADD45A) using HepaRG (AID 2283458). The note with it: mRNA level, 48 h; actives raise or lower the signal. The gist of the method:
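Cells plated and cultured 48 h, switched to serum-free induction medium, then dosed for 48 h (100 uM top, half-log dilutions, 0.5% DMSO). RNA was isolated and transcript measured by Fluidigm qRT-PCR.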

Read-out in assay [10]: Forkhead box O3 (FOXO3), FOXO3 (gene 2309)
Nature of the assay: LTEA_HepaRG_FOXO3: Life Technologies and Expression Analysis (LTEA) Assay for Forkhead box O3 (FOXO3) using HepaRG (AID 2283459). To be noted: mRNA level, 48 h; actives raise or lower the signal. The method, boiled down:
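Differentiated human HepaRG cells, 48 h post-plating, exposed in duplicate for 48 h in serum-free induction medium; 8-point half-log series from 100 uM in 0.5% DMSO. FOXO3 mRNA by TaqMan qRT-PCR, normalized to ACTB/GAPDH/POLR2A; bidirectional fit versus DMSO.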

Read-out in assay [11]: ABC Transporter (ABCB1), ABCB1 (gene 5243)
Nature of the assay: LTEA_HepaRG_ABCB1: Life Technologies and Expression Analysis (LTEA) Assay for ABC Transporter (ABCB1) using HepaRG (AID 2283460). The note with it: mRNA level, 48 h; actives raise or lower the signal. The gist of the method: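 HepaRG cells exposed in duplicate for 48 h in serum-free induction medium to eight half-log concentrations up to 100 uM in 0.5% DMSO. ABCB1 mRNA quantified by qRT-PCR, normalised to ACTB, GAPDH and POLR2A; fitted bidirectionally versus DMSO.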

Read-out in assay [12]: growth arrest and DNA damage 45 (GADD45B), GADD45B (gene 4616)
In words: LTEA_HepaRG_GADD45B: Life Technologies and Expression Analysis (LTEA) Assay for growth arrest and DNA damage 45 (GADD45B) using HepaRG (AID 2283461). To be noted: mRNA level, 48 h; actives raise or lower the signal. The gist of the method: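 HepaRG, ~100,000 cells/well, 48 h plating; serum-free induction medium; cpd 100 uM top, half-log x8, 0.5% DMSO, duplicate, 48 h; lysis in RLT, RNA isolation, qRT-PCR; norm ACTB/GAPDH/POLR2A; bidirectional fit vs DMSO.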

Read-out in assay [13]: ABC Transporter (ABCC3), ABCC3 (gene 8714)
Nature of the assay: LTEA_HepaRG_ABCC3: Life Technologies and Expression Analysis (LTEA) Assay for ABC Transporter (ABCC3) using HepaRG (AID 2283462). To be noted: mRNA level, 48 h; actives raise or lower the signal. The gist of the method:
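Human HepaRG, 48 h dosing, 8-pt half-log series from 100 uM, 0.5% DMSO vehicle, duplicates. ABCC3 mRNA by TaqMan qRT-PCR, housekeeping-normalized; bidirectional curve fit vs DMSO.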

Read-out in assay [14]: ABC Transporter (ABCB11), ABCB11 (gene 8647)
Nature of the assay: LTEA_HepaRG_ABCB11: Life Technologies and Expression Analysis (LTEA) Assay for ABC Transporter (ABCB11) using HepaRG (AID 2283463). To be noted: mRNA level, 48 h; actives raise or lower the signal. The method, boiled down:
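Differentiated human HepaRG cells in serum-free induction medium, dosed in duplicate for 48 h. Eight-point half-log series from 100 uM in 0.5% DMSO; ABCB11 mRNA by qRT-PCR, normalized to ACTB, GAPDH, POLR2A, fitted bidirectionally versus DMSO.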

Read-out in assay [15]: ABC Transporter (ABCC2), ABCC2 (gene 1244)
In words: LTEA_HepaRG_ABCC2: Life Technologies and Expression Analysis (LTEA) Assay for ABC Transporter (ABCC2) using HepaRG (AID 2283464). The note with it: mRNA level, 48 h; actives raise or lower the signal. The gist of the method:
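HepaRG, 48 h post-plating; serum-free induction medium; cpd 8-pt, 100 uM top, half-log, 0.5% DMSO, duplicate, 48 h. Readout: ABCC2 mRNA by qRT-PCR, norm. ACTB/GAPDH/POLR2A. Bidirectional fit vs DMSO baseline.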

Read-out in assay [16]: Broad substrate specificity ATP-binding cassette transporter ABCG2 (Homo sapiens) (UniProt Q9UNQ0)
In words: LTEA_HepaRG_ABCG2: Life Technologies and Expression Analysis (LTEA) Assay for ABC Transporter (ABCG2) using HepaRG (AID 2283465). The note with it: mRNA level, 48 h; actives raise or lower the signal. The gist of the method:
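Differentiated HepaRG cells were exposed for 48 h in serum-free induction medium to 8 half-log concentrations, top 100 uM, in 0.5% DMSO. ABCG2 mRNA was measured by qRT-PCR, normalized to ACTB, GAPDH and POLR2A, with bidirectional fitting versus DMSO.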

Read-out in assay [17]: ATP-citrate lyase (ACLY), ACLY (gene 47)
In words: LTEA_HepaRG_ACLY: Life Technologies and Expression Analysis (LTEA) Assay for ATP-citrate lyase (ACLY) using HepaRG (AID 2283466). The note with it: mRNA level, 48 h; actives raise or lower the signal. The method, boiled down:
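Differentiated HepaRG cells exposed 48 h in serum-free induction medium to eight half-log concentrations up to 100 uM in 0.5% DMSO, duplicates. Transcript measured by Fluidigm TaqMan qRT-PCR, normalized to ACTB, GAPDH, POLR2A; bidirectional fit versus DMSO.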

Read-out in assay [18]: Peroxisomal acyl-coenzyme A oxidase 1 (ACOX1) gene, ACOX1 (gene 51)
Nature of the assay: LTEA_HepaRG_ACOX1: Life Technologies and Expression Analysis (LTEA) Assay for Peroxisomal acyl-coenzyme A oxidase 1 (ACOX1) gene using HepaRG (AID 2283467). The note with it: mRNA level, 48 h; actives raise or lower the signal. The method, boiled down:
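HepaRG cells, plated 48 h then switched to serum-free induction medium, were exposed in duplicate for 48 h to 8-point half-log concentrations up to 100 uM in 0.5% DMSO. ACOX1 mRNA was measured by qRT-PCR, normalized to ACTB/GAPDH/POLR2A, and fitted bidirectionally versus DMSO.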

Read-out in assay [19]: Alkaline Phosphatase, Placental (ALPP) gene, ALPP (gene 250)
In words: LTEA_HepaRG_ALPP: Life Technologies and Expression Analysis (LTEA) Assay for Alkaline Phosphatase, Placental (ALPP) gene using HepaRG (AID 2283468). To be noted: mRNA level, 48 h; actives raise or lower the signal. The method, boiled down: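 HepaRG, 48 h plating then 48 h dosing, serum-free induction medium, 0.5% DMSO. 8 conc, half-log, max 100 uM, duplicates. Endpoint: ALPP transcript by qRT-PCR, housekeeping-normalized; gain or loss fitted vs DMSO.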

Read-out in assay [20]: Bcl-2 (BAD) gene, BAD (gene 572)
In words: LTEA_HepaRG_BAD: Life Technologies and Expression Analysis (LTEA) Assay for Bcl-2 (BAD) gene using HepaRG (AID 2283469). The note with it: mRNA level, 48 h; actives raise or lower the signal. The gist of the method:
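Differentiated HepaRG cells were exposed in duplicate in 0.5% DMSO for 48 h to eight-point half-log concentrations up to 100 uM. BAD mRNA was measured by Fluidigm TaqMan qRT-PCR, normalized to ACTB, GAPDH and POLR2A, and fitted bidirectionally against DMSO.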

SMILES strings stand for the structures. The source made the active and inactive calls. The calls were made as follows: active = hit-call score of the fitted dose curve at least 0.9, where 1 is the maximum; inactive = score below 0.9.

The AC50 is the concentration at which the activity in the assay is half-maximal.

Sequence of Broad substrate specificity ATP-binding cassette transporter ABCG2 (Homo sapiens) (Q9UNQ0 whole entry, looked up): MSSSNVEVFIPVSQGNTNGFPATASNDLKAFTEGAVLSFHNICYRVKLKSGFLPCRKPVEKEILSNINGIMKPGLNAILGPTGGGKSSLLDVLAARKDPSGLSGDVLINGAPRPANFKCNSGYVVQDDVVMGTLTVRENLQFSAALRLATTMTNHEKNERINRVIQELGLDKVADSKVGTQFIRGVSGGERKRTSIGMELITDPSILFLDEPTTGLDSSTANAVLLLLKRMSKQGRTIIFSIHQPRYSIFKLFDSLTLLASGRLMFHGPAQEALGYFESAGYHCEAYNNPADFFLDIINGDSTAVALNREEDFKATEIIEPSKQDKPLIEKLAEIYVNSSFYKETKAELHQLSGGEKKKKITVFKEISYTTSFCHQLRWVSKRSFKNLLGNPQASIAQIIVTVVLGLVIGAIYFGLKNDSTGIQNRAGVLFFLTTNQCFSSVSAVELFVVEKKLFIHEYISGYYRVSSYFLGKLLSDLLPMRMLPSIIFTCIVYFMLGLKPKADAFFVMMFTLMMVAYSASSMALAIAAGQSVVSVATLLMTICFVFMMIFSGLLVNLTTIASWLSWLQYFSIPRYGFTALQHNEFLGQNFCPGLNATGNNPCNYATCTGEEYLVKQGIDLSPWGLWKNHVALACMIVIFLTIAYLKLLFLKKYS

With `CCC(C)c1cc([N+](=O)[O-])cc([N+](=O)[O-])c1OC(=O)OC(C)C` (centres undefined), in assay [1], the call was inactive.
As for `BrCc1cccc(Oc2ccccc2)c1`, in assay [1], the AC50 was 34.5 µM (active).
On to `CS(=O)(=O)OCCCCOS(C)(=O)=O`, for which the call in assay [2], in assay [3], in assay [4], in [5], in assay [6] and in [7] was inactive. Besides, the call in assay [8], in assay [9], in assay [10], in [11], in assay [12] and in assay [13] was inactive. For the same molecule, the molecule was classed as inactive in assay [14], in [15], in assay [16], in assay [17], in assay [18] and in assay [19]. Moreover, in assay [20], the result was inactive.
Regarding `OCc1cccc(Oc2ccccc2)c1`, the AC50 in [1] is 50 µM (active).
On to `CCOC(=O)[C@@H](C)Oc1ccc(Oc2nc3ccc(Cl)cc3o2)cc1`, for which the molecule was called inactive in assay [1].
Same read-out and setting: next, `Nc1ccc(N)c2c1C(=O)c1ccccc1C2=O`: “inactive”.

(Values after PubChem BioAssay (EPA / NIEHS).)
